# Test results published in PubChem BioAssay.
# Several values for one entry are separate records, joined by “and”; a condition that tells them apart may be missing. Identical values can stand only once. For some of these results: Results with a measured potency or affinity are listed apart. Activity calls are given as the source filed them. Cut-off read from the data, not from the text of the source, unless noted: active = parasite load remaining mostly below about 12% (no sharp cut-off); inactive = mostly above about 10%.
# How the values were obtained:
# [1] = hESC survival regulators, cell-based (AID 493140; call rule not given here;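 note: cells exposed to compounds for four days before counting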); conditions: human embryonic stem cell survival screen; stronger effect = higher value
# [2] = liver-stage malaria parasite growth inhibition, primary screen, cell-based, HepG2, luciferase luminescence, HepG2 viability (AID 624349);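 note: 100% = mean of DMSO negative control wells on the same plate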; conditions: P. berghei liver stage in HepG2, luciferase luminescence, concentration not given here; parasite load remaining: stronger effect = lower value; viability: measured here: HepG2 viability without parasites
# [3] = biological target: 6-phosphogluconate dehydrogenase, decarboxylating (Homo sapiens) (UniProt P52209); assay: 6PGD enzyme inhibitors, primary screen, biochemical, human, recombinant enzyme, NADPH absorbance (AID 1159550;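 active = at least 20% inhibition of 6-phosphogluconate dehydrogenase activity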); conditions: recombinant 6PGD, NADPH absorbance 341 nm; at 10 µM; stronger effect = higher value
# Chain of 6-phosphogluconate dehydrogenase, decarboxylating (Homo sapiens) (P52209 whole entry, looked up): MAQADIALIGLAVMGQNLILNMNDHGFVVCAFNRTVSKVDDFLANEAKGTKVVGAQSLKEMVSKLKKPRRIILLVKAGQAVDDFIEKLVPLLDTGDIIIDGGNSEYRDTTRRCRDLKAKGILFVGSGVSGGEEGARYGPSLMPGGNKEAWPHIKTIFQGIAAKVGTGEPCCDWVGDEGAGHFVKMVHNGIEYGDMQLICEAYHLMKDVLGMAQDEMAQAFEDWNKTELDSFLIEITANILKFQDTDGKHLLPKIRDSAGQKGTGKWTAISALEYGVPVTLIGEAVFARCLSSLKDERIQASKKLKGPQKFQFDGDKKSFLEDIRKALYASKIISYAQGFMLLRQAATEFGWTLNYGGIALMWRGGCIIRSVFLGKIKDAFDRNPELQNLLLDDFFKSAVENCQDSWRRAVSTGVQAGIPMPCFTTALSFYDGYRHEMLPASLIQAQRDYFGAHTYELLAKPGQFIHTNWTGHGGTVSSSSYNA
# [4] = differential killing of epithelial or mesenchymal cells, primary screen, imaging, PC-3E GFP, TEM4-18 mCherry, co-culture (AID 1345086;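 active = compounds killing one labelled cell type while sparing the other, by normalised counts and ratio limits, not self-fluorescent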;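 for all read-outs here: cells exposed to compound for 72 h before imaging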;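 for red/green cell ratio (normalised): normalised mesenchymal count divided by normalised epithelial count so high means epithelial killing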); conditions: imaging cell counts, at 1 µM; for red/green cell ratio (normalised): actives lie on both sides, counts scaled to control wells, 1 = unselective
# [5] = sensitizers of A549 cells to miR-34 induction, primary screen, imaging, A549 dox-inducible miR-34, nuclei and caspase counts (AID 1347080;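 active = compounds whose cell count with miR-34 switched on is under 0.7 times the count with it off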); conditions: A549 miR-34 inducible, Hoechst nuclei count, 48 h
# [6] = biological target: Mitogen-activated protein kinase 7 (Homo sapiens) (UniProt Q13164); assay: ERK5 transactivation activators in reporter cells, primary screen, cell-based, HTS (AID 1508626;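 active = luciferase signal above three times the same-plate solvent-only control wells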;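 note: luciferase driven by Gal4-ERK5 fusion binding five Gal4 sites before minimal TATA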); conditions: HeLa Gal4-ERK5 transactivation, 18 h, at 5 µM, stronger effect = higher value
# Chain of Mitogen-activated protein kinase 7 (Homo sapiens) (Q13164 whole entry, looked up, the tested form may be a part): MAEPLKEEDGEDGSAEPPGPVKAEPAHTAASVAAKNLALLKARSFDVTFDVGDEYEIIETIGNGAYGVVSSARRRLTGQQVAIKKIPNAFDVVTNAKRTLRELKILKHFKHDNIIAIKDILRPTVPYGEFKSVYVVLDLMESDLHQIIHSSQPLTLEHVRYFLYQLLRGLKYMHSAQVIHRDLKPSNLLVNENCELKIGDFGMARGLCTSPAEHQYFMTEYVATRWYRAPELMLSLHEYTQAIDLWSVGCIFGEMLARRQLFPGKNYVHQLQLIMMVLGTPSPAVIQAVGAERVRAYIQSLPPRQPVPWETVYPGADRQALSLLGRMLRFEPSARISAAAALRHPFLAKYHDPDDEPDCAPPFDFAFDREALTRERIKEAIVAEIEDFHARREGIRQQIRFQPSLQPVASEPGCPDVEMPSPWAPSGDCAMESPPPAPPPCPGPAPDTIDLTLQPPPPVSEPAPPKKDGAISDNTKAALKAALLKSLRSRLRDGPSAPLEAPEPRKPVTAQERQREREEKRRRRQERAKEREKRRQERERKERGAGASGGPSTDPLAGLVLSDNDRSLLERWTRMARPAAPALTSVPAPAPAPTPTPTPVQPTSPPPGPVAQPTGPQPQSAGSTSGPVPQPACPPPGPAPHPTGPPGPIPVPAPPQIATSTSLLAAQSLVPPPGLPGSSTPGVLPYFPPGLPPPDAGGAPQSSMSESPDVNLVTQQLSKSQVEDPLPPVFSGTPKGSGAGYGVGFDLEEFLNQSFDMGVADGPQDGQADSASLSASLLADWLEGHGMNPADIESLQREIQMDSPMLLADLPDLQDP
# [7] = polyglutamine-triggered caspase-3 activation inhibitors, cell-based (AID 1583); conditions: polyglutamine-induced caspase-3 activation, cell assay; stronger effect = higher value;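 tested at 10 µM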
# [8] = suppressors of polyQ aggregation in yeast, 75Q-TubU reporter (AID 1593); conditions: Yeast 75Q polyglutamine aggregation reporter
# [9] = rescue of polyQ-huntingtin neuronal dysfunction in worms, whole organism, C. elegans mechanosensory neurons, N-terminal huntingtin (AID 1599); conditions: touch response, stronger effect = higher value
# [10] = inhibitors of mitochondrial cytochrome c release, biochemical, purified mitochondria (AID 1603); conditions: stronger effect = lower value;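 note: mouse liver mitochondria challenged with calcium chloride; signal normalized to the plate average as 100%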
# [11] = inhibitors of polyQ protein aggregation (AID 1604); conditions: polyglutamine-induced protein aggregation inhibition assay; stronger effect = higher value; tested at 2.5 µM
# [12] = enhancers of glutamate uptake in motor neurons, MN-1 cell line (AID 1612); conditions: MN-1 motor neuron cells, stronger effect = higher value;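 note: tested at 1 µM final; 0% = mean of DMSO vehicle wells on each plate; positive means more glutamate uptake than control and negative means less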
# [13] = reducers of polyQ inclusions in PC12 cells, cell-based, NGF-treated PC12, GFPQ80 (AID 1614); conditions: PC12 NGF-treated GFP-polyQ80 inclusion reduction;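 note: lower means fewer inclusions and 0 means no inclusions at all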
# [14] = suppressors of polyglutamine aggregation in yeast, 75Q-TubH (AID 1616); conditions: S. cerevisiae 75Q-TubH polyglutamine aggregation suppression; stronger effect = higher value
# [15] = biological target: NAD(+) hydrolase SARM1 (Homo sapiens) (UniProt Q6SZW1); assay: SARM1 TIR NADase inhibitors, cell lysate, NAD-Glo luminescence (AID 1508614;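 active = compound whose remaining NAD level is above about 45 nM, limit read from the data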;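 note: higher remaining NAD means stronger inhibition of SARM1 NADase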); conditions: SAM-TIR HEK293T lysate NADase, at 1 µM, stronger effect = higher value
# Chain of NAD(+) hydrolase SARM1 (Homo sapiens) (Q6SZW1 whole entry, looked up): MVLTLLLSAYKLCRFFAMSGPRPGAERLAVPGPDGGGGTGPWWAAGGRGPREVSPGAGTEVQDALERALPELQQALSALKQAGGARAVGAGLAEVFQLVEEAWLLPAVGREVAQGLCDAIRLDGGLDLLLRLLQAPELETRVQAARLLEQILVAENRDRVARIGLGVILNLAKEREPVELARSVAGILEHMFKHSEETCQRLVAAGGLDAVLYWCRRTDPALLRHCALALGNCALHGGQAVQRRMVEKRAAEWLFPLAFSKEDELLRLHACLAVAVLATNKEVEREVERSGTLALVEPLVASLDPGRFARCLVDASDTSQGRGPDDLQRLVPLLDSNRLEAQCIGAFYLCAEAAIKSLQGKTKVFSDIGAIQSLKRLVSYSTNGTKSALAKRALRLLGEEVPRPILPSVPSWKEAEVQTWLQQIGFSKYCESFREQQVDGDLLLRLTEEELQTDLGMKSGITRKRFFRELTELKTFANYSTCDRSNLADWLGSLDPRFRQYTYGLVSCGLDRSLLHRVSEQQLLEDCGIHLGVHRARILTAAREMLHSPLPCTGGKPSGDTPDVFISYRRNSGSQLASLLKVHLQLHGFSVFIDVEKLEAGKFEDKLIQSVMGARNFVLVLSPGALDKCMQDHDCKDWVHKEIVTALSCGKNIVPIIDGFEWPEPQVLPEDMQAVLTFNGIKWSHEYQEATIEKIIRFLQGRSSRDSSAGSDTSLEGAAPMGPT
# [16] = circadian clock period modulators, cell-based, LOPAC library, luminescence reporter (AID 2774; call rule not given here;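 note: values are relative to mean of DMSO wells on each plate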); conditions: circadian reporter cells, at 7 µM, actives lie on both sides
# [17] = phospholipid biosynthesis inhibitors in animal cells, primary screen, cell-based, LOPAC library, screen 4 (AID 1347384; call rule not given here); conditions: phospholipid biosynthesis inhibition screen, at 10 µM
# [18] = survival rescue of mitochondrial mutant cells in low glucose, primary screen, MELAS cybrids, Rieske KO mouse fibroblasts, CellTiter-Glo (AID 1508586;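 active = mean z-score across replicates of 1.96 or higher in either the MELAS or the Rieske mutant cell line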;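 note: z relative to plate mean and SD of compound and empty wells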)
# [19] = viability rescue of complex I mutant cybrids, primary screen, cell-based, galactose medium, ATP luminescence (AID 1645843;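 active = z-score of at least 1.8 in each of two replicates, scored against plate mean and spread of sample wells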;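 note: positive z means more ATP and so rescue of galactose-driven cybrid death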); conditions: complex I mutant cybrid cells, 72 h, stronger effect = higher value
# [20] = measured here: epithelial PC-3E GFP cell survival
# [21] = measured here: mesenchymal TEM4-18 mCherry cell survival
# [22] = stronger effect = lower value, cell number ratio, induced over uninduced
# [23] = measured here: relative caspase fold change +Dox/-Dox
# [24] = measured here: total cells with miR-34 induction, stronger effect = lower value
# [25] = measured here: total cells without miR-34 induction
smiles,measurement,setting,value
O=c1ccc2cc(O)c(O)cc2o1,survival,[1],5.75 (inactive)
same,parasite load remaining,[2],19.5% (inactive) and 73.2% (inactive)
same,viability,[2],92.8% and 68.7%
same,inhibition,[3],2.61% (inactive)
same,red/green cell ratio (normalised),[4],1.16 (inactive)
same,normalised cell number,[4]; [20],0.88
same,normalised cell number,[4]; [21],1.02
same,fold change,[5]; [22],0.832 (inactive)
same,fold change,[5]; [23],1.64
same,cell count,[5]; [24],6390
same,cell count,[5]; [25],7680
same,luciferase signal,[6],72 AU (inactive)
CCCCCCCCCCCCCCCC(=O)OC/C=C(C)/C=C/C=C(C)/C=C/C1=C(C)CCCC1(C)C,inhibition,[7],-19.1%
same,score,[8],1.38
same,rescue above control,[9],3.93
same,cytochrome c release ratio,[10],1.03
same,inhibition of aggregation,[11],46%
same,glutamate uptake change,[12],4.94%
same,inclusion score,[13],2
same,aggregation suppression score,[14],0.6
same,parasite load remaining,[2],174% (inactive) and 50.5% (inactive)
same,viability,[2],86.2% and 95%
same,inhibition,[3],1.58% (inactive)
same,red/green cell ratio (normalised),[4],1.41 (inactive)
same,normalised cell number,[4]; [20],0.95
same,normalised cell number,[4]; [21],1.34
same,fold change,[5]; [22],0.809 (inactive)
same,fold change,[5]; [23],0.861
same,cell count,[5]; [24],9920
same,cell count,[5]; [25],12300
same,remaining NAD,[15],10 nM (inactive)
same,luciferase signal,[6],624 AU (active)
CC[C@H]1OC(=O)C[C@@H](O)[C@H](C)[C@@H](O[C@@H]2O[C@H](C)[C@@H](O[C@H]3C[C@@](C)(O)[C@@H](O)[C@H](C)O3)[C@H](N(C)C)[C@H]2O)[C@@H](CC=O)C[C@@H](C)C(=O)/C=C/C(C)=C/[C@@H]1CO[C@@H]1O[C@H](C)[C@@H](O)[C@@H](OC)[C@H]1OC,parasite load remaining,[2],131% (inactive) and 58.3% (inactive)
same,viability,[2],85.6% and 145%
same,inhibition,[3],1.55% (inactive)
same,red/green cell ratio (normalised),[4],1.03 (inactive)
same,normalised cell number,[4]; [20],1.05
same,normalised cell number,[4]; [21],1.08
same,fold change,[5]; [22],0.905 (inactive)
same,fold change,[5]; [23],5.16
same,cell count,[5]; [24],12000
same,cell count,[5]; [25],13200
same,remaining NAD,[15],10 nM (inactive)
same,luciferase signal,[6],16 AU (inactive)
N[C@H](Cc1ccccc1)C(=O)O,inhibition,[7],15.8%
same,score,[8],1.59
same,rescue above control,[9],-4.58
same,cytochrome c release ratio,[10],0.85
same,inhibition of aggregation,[11],56.8%
same,glutamate uptake change,[12],4.25%
same,inclusion score,[13],2
same,aggregation suppression score,[14],1.21
same,parasite load remaining,[2],140% (inactive)
same,viability,[2],87.2%
same,inhibition,[3],6.57% (inactive)
same,red/green cell ratio (normalised),[4],1.1 (inactive)
same,normalised cell number,[4]; [20],0.82
same,normalised cell number,[4]; [21],0.9
same,remaining NAD,[15],98 nM (active)
same,luciferase signal,[6],56 AU (inactive)
CC1=C(/C=C/C(C)=C/C=C/C(C)=C/CO)C(C)(C)CCC1,inhibition,[7],25.6%
same,score,[8],-0.82
same,rescue above control,[9],28.1
same,cytochrome c release ratio,[10],1.19
same,inhibition of aggregation,[11],88.9%
same,glutamate uptake change,[12],-6.81%
same,aggregation suppression score,[14],0.11
same,parasite load remaining,[2],115% (inactive) and 48.9% (inactive)
same,viability,[2],69.5% and 99.6%
same,inhibition,[3],-7.77% (inactive)
same,red/green cell ratio (normalised),[4],1.32 (inactive)
same,normalised cell number,[4]; [20],0.9
same,normalised cell number,[4]; [21],1.18
same,fold change,[5]; [22],0.915 (inactive)
same,fold change,[5]; [23],2.67
same,cell count,[5]; [24],11800
same,cell count,[5]; [25],12800
same,remaining NAD,[15],10 nM (inactive)
same,luciferase signal,[6],48 AU (inactive)
COc1ccc2cc([C@H](C)CO)ccc2c1,parasite load remaining,[2],184% (inactive) and 65% (inactive)
same,viability,[2],85.1% and 144%
same,inhibition,[3],2.43% (inactive)
same,red/green cell ratio (normalised),[4],1.04 (inactive)
same,normalised cell number,[4]; [20],1.15
same,normalised cell number,[4]; [21],1.2
same,fold change,[5]; [22],0.861 (inactive)
same,fold change,[5]; [23],3.55
same,cell count,[5]; [24],11000
same,cell count,[5]; [25],12800
same,remaining NAD,[15],10 nM (inactive)
same,luciferase signal,[6],32 AU (inactive)
C=Cc1c(C)/c2[n-]/c1=C\c1[n-]c(c(CC)c1C)/C=c1\[n-]c3c(c1C)C(=O)C(C(=O)[O-])C=3c1[n-]c(c(C)c1CCC(=O)[O-])\C=2.[Cu].[Na+].[Na+] (stereo not drawn),parasite load remaining,[2],101% (inactive) and 38.1% (inactive)
same,viability,[2],71.3% and 170%
same,inhibition,[3],37.8% (active)
same,red/green cell ratio (normalised),[4],0.85 (inactive)
same,normalised cell number,[4]; [20],1.03
same,normalised cell number,[4]; [21],0.87
same,fold change,[5]; [22],0.937 (inactive)
same,fold change,[5]; [23],2.82
same,cell count,[5]; [24],11500
same,cell count,[5]; [25],12300
CC(C)Cn1c(=O)n(C)c(=O)c2[nH]cnc21,inhibition,[7],10.7%
same,score,[8],1.18
same,rescue above control,[9],-7.15
same,cytochrome c release ratio,[10],0.66
same,inhibition of aggregation,[11],80.3%
same,glutamate uptake change,[12],11.7%
same,inclusion score,[13],2
same,aggregation suppression score,[14],1.34
same,period change,[16],0.065 h (inactive)
same,parasite load remaining,[2],31.6% (inactive)
same,viability,[2],71.5%
same,inhibition,[3],-0.657% (inactive) and 4.73% (inactive)
same,red/green cell ratio (normalised),[4],0.79 (inactive) and 0.82 (inactive)
same,normalised cell number,[4]; [20],1.26 and 1.32
same,normalised cell number,[4]; [21],1 and 1.09
same,outcome,[17],inactive
same,z-score,"[18]; MELAS cybrid survival, CellTiter-Glo 48 h, stronger effect = higher value",-0.413 (inactive) and 0.263 (inactive)
same,z-score,"[18]; Rieske KO mouse fibroblast survival, CellTiter-Glo 72 h",0.307 and 0.838
same,luciferase signal,[6],504 AU (active)
same,z-score,[19],0.71 (inactive) and -0.29 (inactive) and 0.67 (inactive)
COc1cc2cc3c4cc(OC)c(OC)cc4cc[n+]3c(C)c2cc1OC,survival,[1],0.333 (inactive)
same,parasite load remaining,[2],91.2% (inactive) and 45.3% (inactive) and 68.5% (inactive)
same,viability,[2],98.6% and 66.5% and 73.3%
same,inhibition,[3],13.7% (inactive)
same,red/green cell ratio (normalised),[4],0.8 (inactive)
same,normalised cell number,[4]; [20],1
same,normalised cell number,[4]; [21],0.8
same,fold change,[5]; [22],0.879 (inactive)
same,fold change,[5]; [23],1.23
same,cell count,[5]; [24],8980
same,cell count,[5]; [25],10200
same,luciferase signal,[6],72 AU (inactive)
